Screens (PubChem BioAssay)
Cy5 interf NS3h: enhances or quenches Cy5 fluorescence in NS3h assay; Cy5-dT15 DNA with NS3h, fluorescence interference; actives lie on both sides; signal over control mean, under 1 quenches; fluorescence interference ratio at 100 µM; 6% of 16,000 active; AID 720488;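 active = compound fluorescence over control fluorescence at most 0.8, a quencher, or at least a set upper limit, an enhancer; inactive = ratio between 0.8 and the set upper limit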
HCV NS3h FP: blocks HCV NS3 helicase binding to DNA | inhibition, % at 100 µM | 1.6% of 16,000 active | NS3h Cy5-dT15 DNA binding, fluorescence polarization;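 active = inhibition above the average over every tested compound plus 3 SD, cut at about 40% in these data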
Numbers stand for hits; i = inactive. An excerpt weighted towards active compounds, which were near 6.8% of everything screened.

SMILES	Cy5 interf NS3h	HCV NS3h FP
O=C(c1ccccc1)N1CCN=C1c1ccccc1	i	i
COc1ccc2c(c1[N+](=O)[O-])CCC/C2=N\OC(=O)c1ccccc1SC	0.629	i
COc1ccc(N2C(=O)/C(=C\c3ccccc3C)SC2=S)cc1	1.2	i
Cc1ccc(C=C2C(=O)N(C)C(=S)N(c3ccccc3)C2=O)s1	1.33	i
CC(C)C(=O)Nc1ccc(Br)cc1C(=O)O	i	i
CC(=O)C(C(C)=O)c1cc(NS(=O)(=O)c2ccc(C)cc2)c2ccccc2c1O	i	i
O=C1N/C(=N\N=C/c2ccccc2O)SC1Cc1ccccc1 (configuration not stated)	i	i
COc1ccc(/C=N\n2c(C)nnc2C)c(OC)c1OC	i	i
Cc1ccc(-c2cc(NC(=O)c3cccc(C)c3)n[nH]2)cc1	i	i
CCOC(=O)C1=C(O)/C(=C\c2ccc(OCC)cc2)N=C1C	i	i
COc1ccc(S(=O)(=O)N2CCN(C(=O)c3cccs3)CC2)cc1	0.685	i
O=C(Nc1ccc(Cl)c(Cl)c1)c1ccc(I)cc1	i	i
Cc1cccc(NC(=O)c2ccccc2NC(=O)/C=C\c2ccco2)c1C	i	i
O=C(/C=C/c1ccc(S(=O)(=O)Nc2ccccc2)cc1)C1C(=O)c2ccccc2C1=O	0.47	i
CCc1ccc(C(=O)CSc2n[nH]c(-c3ccccc3)n2)cc1	i	i
CN(C)c1ccc(/C=C/C(=O)/C=C/c2ccc(N(C)C)cc2)cc1	i	i
O=C(c1cc(Cl)ccc1Cl)N1CCN(c2ccccc2)CC1	0.611	i
O=C(Nc1cccnc1)N1CCOCC1	i	i
COc1ccc(/C=C2/Sc3ccccc3C2=O)cc1	i	i
O=C(CN(CCc1ccccc1)S(=O)(=O)c1ccc(Br)cc1)NCc1ccccn1	i	i
O=C(c1nn2c(c1Br)NC(c1cccs1)CC2C(F)(F)F)N1CCCc2ccccc21 (configuration not stated)	0.702	i
Cc1ccc(O)c(NC(=O)c2cnn3c(C(F)(F)F)cc(-c4ccco4)nc23)c1	0.585	i
CCCCCCN1C(=O)C(=O)C(=C(O)c2ccccc2)C1c1cccc(F)c1 (configuration not stated)	i	i
O=C(Nc1ccccc1)Nc1nnc(SCc2ccc(F)cc2)s1	i	i
COc1ccc(/C=C2/SC(=S)NC2=O)cc1OCc1ccc(Cl)cc1	i	i
SMILES	Cy5 interf NS3h	HCV NS3h FP
Cc1ccc(N2CC(C(=O)NCc3ccco3)CC2=O)cc1 (configuration not stated)	i	i
O=C(/C=C/c1ccc(Br)cc1)NC(=S)NCCCN1CCOCC1	i	i
O=C(NCCCn1ccnc1)c1cnn2c1NC(c1cccs1)CC2C(F)(F)F (configuration not stated)	i	i
O=c1c2ccccc2c2c1nc1c(=O)c3ccccc3c(=O)n12	i	i
CCCCCCNC(=O)CN1C(=O)c2ccccc2C1=O	i	i
CS(=O)(=O)N1CCN(Cc2ccc(Cl)cc2)CC1	i	i
Cc1ccc(OCC(=O)Nc2ccc(Cl)cn2)c(Br)c1	i	i
COC(=O)C1=C(C(=O)OC)SC(=C2C(=S)C(C)(C)N(C(=O)c3cccc([N+](=O)[O-])c3)c3ccc(OC)cc32)S1	0.53	i
Cc1cccc(OCC(=O)NCC(C)C)c1	i	i
Cc1ccc(C)n1-c1ccc(Br)cc1C(=O)O	i	49
O=C1NC(=O)N(c2ccc(Cl)cc2)C(=O)/C1=C\c1cccc(O)c1	i	i
CCOc1ccccc1NC(=O)CCCOc1ccc(Cl)cc1Cl	i	i
Cc1ccc(N2C(=O)C3C4C=CC(C5CC45)C3C2=O)cc1Cl (configuration not stated)	i	i
O=C1N=c2ccccc2=C1c1sc(Nc2ccc(O)cc2)nc1O	0.631	i
O=C1OC(/C=C/c2ccccc2)=NC/1=C/c1ccccc1	0.782	i
CC1CC(Nc2ccccc2)c2ccccc2N1C(=O)c1cccc2ccccc12 (configuration not stated)	i	i
Cc1ccc(/C=C2N=C(/C=C/c3ccccc3)OC/2=O)s1	i	i
CC12CC3CC(C)(C1)CC(CNC(=O)COc1ccccc1)(C3)C2	0.699	i
Cc1ccc(-n2c(C)cc(/C=C3\NC(=O)NC3=O)c2C)cc1C	i	i
COc1ccccc1N1CCN(C(=O)CN(c2ccc(C)cc2C)S(=O)(=O)c2ccccc2)CC1	i	i
O=[N+]([O-])c1cc(-n2ncnc2-c2cccs2)ccc1F	i	i
O=C(Cc1ccccc1)NC(c1ccco1)c1c(O)ccc2ccccc12 (configuration not stated)	0.59	i
C=CCOc1ccc(/C=C2\SC(=S)N(c3ccc(OC)cc3)C2=O)cc1OC	0.73	i
CCOC(=O)c1sc(NN=C(C#N)C#N)c(C(=O)OCC)c1C	0.562	i
COc1ccccc1CNC(=O)C(=O)Nc1ccccc1C	i	i
SMILES	Cy5 interf NS3h	HCV NS3h FP
N/C(=N/OC(=O)c1ccc(I)cc1)c1ccncc1	i	i
Cc1ccccc1N1C(=O)/C(=C/c2cc(C)n(-c3cccnc3)c2C)C(=O)NC1=S	i	i
CC(=O)Nc1ccc(Oc2ccccc2)cc1	i	i
O=C(c1cc2n(n1)C(C(F)(F)F)CC(c1ccco1)N2)N1CCCc2ccccc21 (configuration not stated)	i	i
Cc1cc(Br)cc(C)c1NC(=O)COc1ccccc1	i	i
Cn1ccnc1/C=C(/OC(=O)c1ccc(Cl)cc1)c1ccc(Cl)cc1	i	i
CC12c3ccccc3C(C)(c3ccccc31)C1C(=O)N(c3ccc(C(=O)O)cc3)C(=O)C12 (configuration not stated)	0.72	i
COC(=O)c1ccc(/C=C2\SC(=Nc3ccc(Br)cc3)NC2=O)cc1	i	i
O=C(NC(CS)C(=O)O)c1cncc(O)c1 (configuration not stated)	0.64	i
COc1ccc(/C(N)=N\OC(=O)c2cccc([N+](=O)[O-])c2C)cc1OC	i	i
CN1C(=O)C(=Cc2ccc(-c3ccccc3C(=O)O)o2)C(=O)N(C)C1=O	i	i
CCN(CC)c1ccc(/C=N\N2C(=O)c3ccccc3C2=O)cc1	1.2	i
O=C1C(=O)N(Cc2ccccc2Cl)c2ccccc21	i	i
CCN1C(=O)/C(=C\c2ccccc2C)SC1=S	i	i
O=C(NC(=S)Nc1ccc(-c2nc3ccccc3o2)cc1)c1ccco1	i	i
CC(NC(=O)CN(c1ccccc1)S(=O)(=O)c1ccccc1[N+](=O)[O-])c1ccccc1 (configuration not stated)	0.676	i
Cc1nn(-c2ccccc2)c(C)c1Sc1ccc(Cl)cc1	i	i
Cc1nn(-c2ccc(Cl)c(Cl)c2)c(C)c1-c1cccc([N+](=O)[O-])c1	0.69	i
COc1cccc(NC(=O)CSc2nc3ccccc3o2)c1	0.666	i
COc1cc(/C=C2/C(=O)NN(c3ccc(Cl)cc3)C2=O)cc(Br)c1O	0.77	i
CN1CCN(c2ccc(/C=C3\NC(=S)NC3=O)cc2[N+](=O)[O-])CC1	0.61	i
CC(=O)c1ccc(NC(=S)NC(=O)/C=C/c2ccccc2)cc1	i	i
